A selection: hits, their analogues and other compounds. The true share with any hit is near 2.2%.
TMEM16A act: activators or potentiators of mouse TMEM16A chloride channel; Q8BHY3; actives 0.3% (n = 340,000); HEK293 TMEM16A/YFP-H148Q/I152L, iodide quench fluorescence; hits give low values; B-score at 10 µM;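 active = fluorescence-ratio B-score plate-corrected deviation score at least 3 library SD below zero, with starting fluorescence score within 5 deviations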;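 also: channel opened by trigger with iodide after compound preincubation; score built on the fluorescence ratio of max minus min over baseline; more negative score means more quench and so TMEM16A activation or potentiation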
TLR9-MyD88 block: TLR9-MyD88 interaction inhibition; Q9NR96+Q99836; CHO BLA complementation TLR9-MyD88, CCF4 FRET ratio; inhibition, % at 4.98 µM; actives 0.21% (n = 340,000); AID 504734;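 active = inhibition above the mean over all tested compounds plus 3 SD, cut at about 21% in these data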;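 also: 0% = DMSO only wells and 100% = clavulanate BLA inhibitor control wells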
TLR4 MyD88 comp: TLR4-MyD88 interaction inhibition in cells. HeLa CL3-4 TLR4/MyD88 BLA complementation, FRET ratio. actives 0.18% (n = 200,000). inhibition, % at 8.4 µM. O00206+Q99836. AID 861; in the data active = inhibition above about 25%;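 also: 0% = vehicle and 100% = reference inhibitor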
NOD2-RIPK2 inh: inhibitors of human NOD2-RIPK2 interaction | inhibition, % at 4.98 µM | AID 624267 | CHO BLA complementation NOD2-RIPK2, CCF4 ratio | actives 0.38% (n = 360,000); in the data active = inhibition above about 21%;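 also: 0% = vehicle only and 100% = reference blocker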
Target sequence (O43353 whole entry, looked up): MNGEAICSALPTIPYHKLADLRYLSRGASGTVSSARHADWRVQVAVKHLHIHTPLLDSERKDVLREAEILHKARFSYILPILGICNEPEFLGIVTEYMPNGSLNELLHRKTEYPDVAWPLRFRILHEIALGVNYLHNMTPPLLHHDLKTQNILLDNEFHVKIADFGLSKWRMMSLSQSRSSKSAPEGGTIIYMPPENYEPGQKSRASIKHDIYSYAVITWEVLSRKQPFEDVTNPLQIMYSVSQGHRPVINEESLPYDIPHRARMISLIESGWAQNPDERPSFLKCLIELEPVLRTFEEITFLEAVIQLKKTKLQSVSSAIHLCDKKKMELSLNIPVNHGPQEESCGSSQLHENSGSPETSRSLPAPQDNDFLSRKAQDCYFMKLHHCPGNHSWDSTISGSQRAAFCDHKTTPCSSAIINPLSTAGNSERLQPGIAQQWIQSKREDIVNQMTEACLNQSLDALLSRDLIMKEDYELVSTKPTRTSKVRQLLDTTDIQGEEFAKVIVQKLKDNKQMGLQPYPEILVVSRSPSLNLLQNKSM
TMEM16A inh: mouse TMEM16A channel inhibition, primary screen; normalized B-score (activity score, 25-100; higher = stronger inhibition) at 10 µM; HEK293 TMEM16A/YFP iodide influx fluorescence, ionomycin; actives 1.2% (n = 310,000); Q8BHY3;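 active = ratio plate-corrected score three or more library SD toward inhibition, starting fluorescence score within five deviations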;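 also: score derived from kinetic fluorescence span divided by baseline fluorescence per well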
GRK2 aptamer HTS: human GRK2 inhibition via aptamer displacement; inhibition of aptamer binding, % at 10 µM; actives 0.59% (n = 330,000); bead flow cytometry, FAM-aptamer displacement from GRK2; P25098;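 active = inhibition of aptamer binding above 40%, roughly 3 SD of noise, on plates passing a quality check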;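 also: median bead fluorescence of bound FAM aptamer so fluorescent compounds give negative values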
* marks the source's active call; other numbers are inactive results; i = inactive; . = no result given.

SMILES	TMEM16A act	TLR9-MyD88 block	TLR4 MyD88 comp	NOD2-RIPK2 inh	TMEM16A inh	GRK2 aptamer HTS
CCCCC(=O)Nc1ccc(C(=O)NNC(=S)NC(=O)c2ccco2)cc1	i	-1	5	-4	i	0
Cc1cc(/C=N/n2c(COc3ccccc3C)nc3ccccc3c2=O)c(O)c([N+](=O)[O-])c1	i	5	-3	-11	100*	1
COc1ccc(-c2cn(-c3ccccc3)c3[n+]2CCS3)cc1	i	6	4	-12	i	0
O=C(N[C@H]1CC[C@H](CCNC(=O)C2CC2)O[C@@H]1CO)c1ccccn1	.	.	.	-9	.	.
COc1ccc(CCC(=O)OCC(=O)Nc2sccc2C(N)=O)cc1	-5.3*	-15	.	-21	.	0
CC(C)CCN1CCN(Cc2ccc(C#CC(C)(C)O)s2)CC1CCO (stereo unspecified)	-8.5*	-5	13	-3	i	0
COc1ccc(N2C(=O)CSC2c2ccc(F)c(F)c2)cc1 (stereo unspecified)	-8.5*	5	.	-2	i	0
O=C(NC(Cc1ccccc1)C(=O)N1CCCCCC1)c1ccccc1 (stereo unspecified)	i	-11	.	0	i	3
COc1cc(/C=C/C(=O)c2ccc(NS(=O)(=O)c3ccc(C)cc3)cc2)cc(OC)c1O	-5.1*	10	1	1	i	3
CC1=NN(c2ccccc2)C(=O)/C1=C/c1ccc(Cl)cc1	i	-4	.	6	25*	1
CCN(CC)S(=O)(=O)c1ccc(Cl)c(NC(=O)COc2ccc3c(C)cc(=O)oc3c2)c1	i	-4	8	-6	i	100*
Cc1cccc(C(=O)NNC2=C(C(=O)C(F)(F)F)CCC2)c1O	i	-3	-4	-5	100*	0
C=CCN1C(=O)/C(=C2/Sc3ccccc3N2CC)SC1=S	i	-9	.	1	i	1
CSCCC(C(=O)NC(C)(C)C)n1c(-c2ccc(C)cc2)nc2ccccc21 (stereo unspecified)	.	.	.	-2	.	.
CCN1C(=O)[C@@H]2[C@H](C1=O)[C@@H]1C(=O)Nc3ccccc3C(=O)N1[C@@H]2c1cccc(Cl)c1	i	3	.	2	i	1
COc1ccc(C(C)(NC(C)=O)c2nc(-c3cc(F)cc(F)c3)cs2)cc1 (stereo unspecified)	.	.	.	-5	.	.
CC(C)c1ccc(NC(=S)Nc2ccc(OC(F)(F)F)cc2)cc1	i	-4	-21	-10	i	0
C=CCSC(=C(C#N)C#N)c1cc2c([nH]1)CCCC2	i	1	3	12	100*	1
CSc1ccccc1-c1nnc(-c2ccccc2)o1	i	5	-7	-2	i	0
CCCc1cc(=O)n2[nH]c(-c3ccc(Cl)cc3)cc2n1	i	-2	.	1	i	0
COc1ccccc1N1CCN(CCNC(=O)Nc2cccc(C)c2C)CC1	i	6	15	-9	25*	0
CCn1c(SCc2nc3scc(-c4ccccc4)c3c(=O)[nH]2)nnc1-c1cccs1	i	-6	11	1	100*	3
C#CCOCCOCCOCCNc1nc(N2CCN(C(=O)CCCCCCCCCCNC(=O)[C@H]([C@@H](C)CC)n3cc(CCCCCN)nn3)CC2)nc(N2CCN(C(=O)CCCCCCCCCCNC(=O)[C@@H]([C@H](C)O)n3cc(C)nn3)CC2)n1	-12*	3	.	37*	i	3
O=C(CSc1nnc(-c2ccccc2)n1C1CCCCC1)Nc1ccc(S(=O)(=O)Nc2ccccn2)cc1	-12*	-14	0	1	i	1
CC[C@@H](C(=O)[C@@H](C)[C@@H](O)[C@H](C)CCc1ccc(C)c(O)c1C(=O)O)[C@H]1O[C@](CC)([C@H]2CC[C@](O)(CC)[C@H](C)O2)C[C@@H]1C	-5.5*	0	.	-13	100*	0
Cc1ccc(Cl)cc1N1CCN(S(=O)(=O)N2CCCCC2)CC1	-9.7*	6	14	-1	i	0
N#C/C(=C/c1ccc(-c2ccc(Br)cc2)o1)C(=O)NC1CCCCC1	i	3	0	-10	i	1
Cc1[nH]c2ccccc2c1C(=O)/C=C/c1ccccc1	i	5	-11	7	100*	1

Assay outcomes: PubChem BioAssay, several laboratories
